The list is not random: actives were taken first. Their share in the collection is about 3.2%.
ERK AVP block – inhibitors of vasopressin-stimulated ERK signaling pathway. HEK293-V1b, vasopressin-stimulated pERK AlphaScreen. Potency, µM (top dose mostly 57.5 µM), for the others: at the highest dose activity, negative = inhibition, actives largely listed as inhibitors. 0.99% of 72,000 active. AID 995; further: potency means the concentration at half of the fitted maximal effect; on the % scale 0 is the no-effect control and ±100 the full control effect; nearly all actives have a fitted effect of over 55% in size
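Phosphorylated ERK1/2 detected via AlphaScreen bead proximity in lysates of V1b-expressing HEK293 cells given 25 nM vasopressin for 5 min after 30 min compound exposure (37 °C). AC50 from Hill equation; basal DMSO 0%, vasopressin 100%.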
Tau fil binding – binders of human tau filaments. recombinant tau filaments, thioflavin S fluorescence, 15 h; filaments grown with octadecylsulfate alongside compound. 2% of 71,000 active. Potency, µM (highest dose often 57.1 µM), without a hit: at the top dose activity change, negative = inhibition;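 further: potency means the concentration at half of the fitted maximal effect; on the % scale 0 is the no-effect control and ±100 the full control effect; actives lower thioflavin S fluorescence by blocking filaments or displacing dye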
Target sequence (P10636 whole entry, looked up): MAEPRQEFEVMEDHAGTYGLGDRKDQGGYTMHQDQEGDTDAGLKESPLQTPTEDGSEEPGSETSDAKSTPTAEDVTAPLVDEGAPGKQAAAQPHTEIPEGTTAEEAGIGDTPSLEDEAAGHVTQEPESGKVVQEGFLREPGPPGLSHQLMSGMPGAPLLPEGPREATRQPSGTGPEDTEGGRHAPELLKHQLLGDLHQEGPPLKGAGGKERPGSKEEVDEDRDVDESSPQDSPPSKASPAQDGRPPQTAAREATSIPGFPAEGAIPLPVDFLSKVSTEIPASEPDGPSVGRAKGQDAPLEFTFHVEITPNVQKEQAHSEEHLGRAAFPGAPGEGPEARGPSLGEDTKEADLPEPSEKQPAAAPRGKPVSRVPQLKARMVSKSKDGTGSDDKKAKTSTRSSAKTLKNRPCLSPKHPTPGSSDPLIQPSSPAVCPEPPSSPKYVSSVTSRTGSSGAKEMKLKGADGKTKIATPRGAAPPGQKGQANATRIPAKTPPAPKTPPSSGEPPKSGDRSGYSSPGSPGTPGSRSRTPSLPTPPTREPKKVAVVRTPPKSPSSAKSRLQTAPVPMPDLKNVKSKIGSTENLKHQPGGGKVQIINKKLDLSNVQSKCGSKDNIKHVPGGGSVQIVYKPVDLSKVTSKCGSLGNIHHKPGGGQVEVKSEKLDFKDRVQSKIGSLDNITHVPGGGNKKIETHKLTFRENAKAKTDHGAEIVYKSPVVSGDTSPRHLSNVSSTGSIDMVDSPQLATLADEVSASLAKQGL
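Recombinant tau protein (human, 1 uM final) plus 30 uM ODS in HEPES pH 7.4 with NaCl, DTT and thioflavine S. Compound present from the start; fluorescence at 510 nm after 15 h, 37 C.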
YjeE inh – inhibitors of E. coli YjeE (TsaE); AID 605; 0.05% of 71,000 active; Potency, µM; purified YjeE enzyme, qHTS inhibition assay; P0AF67
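Purified YjeE (10 uM) with BODIPY Texas Red-labeled ADP probe (2 uM); compounds pin-transferred, 15 min at room temperature. Binding inhibition read as decreased fluorescence polarization; ADP titration as control.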
p53ts 39C kill – cytotoxicity in p53ts cells at nonpermissive temperature | H1299-p53A138V viability at 39C, ATP luminescence, 24 h | Potency, µM (doses to about 46.1 µM), for inactives: at the highest dose activity change, negative = cell killing, usual class: cytotoxic | 1.5% of 130,000 active | AID 902; further: potency means the concentration at half of the fitted maximal effect; on the % scale 0 is the no-effect control and ±100 the full control effect; nearly all actives have a fitted effect of over 55% in size
p53ts 32C kill – cytotoxicity in p53ts cells at permissive temperature; H1299-p53A138V at 32C, ATP luminescence viability, 24 h; Potency, µM (series often up to 46.1 µM), inactives show at the highest dose activity change, negative = cytotoxicity, actives largely listed as cytotoxic; 0.93% of 130,000 active; AID 924;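 further: potency means the concentration at half of the fitted maximal effect; 0% = DMSO and -100% = full killing by reference compound; nearly all actives have a fitted effect of over 55% in size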
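Viability by ATPlite luminescence after 24 h compound treatment (up to 46 uM) at the permissive 32C. Cells are H1299 carrying p53 A138V. Scale runs from DMSO basal to 100 uM tamoxifen as full kill; AC50 from Hill fits.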
DNA Pol III inh – blocks replication by bacterial DNA polymerase III holoenzyme; 0.25% of 71,000 active; Potency, µM (series often up to 57.1 µM), without a hit: top-dose activity change, negative = inhibition; reconstituted DNA polymerase III holoenzyme replication, biochemical; AID 603; further: potency means the concentration at half of the fitted maximal effect; on the % scale 0 is the no-effect control and ±100 the full control effect
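Reconstituted *E. coli* holoenzyme (0.35 nM Pol III, 1 nM beta, 154 nM SSB, 2 nM primase) was preincubated with compound for 15 min at RT. Synthesis on 1.4 nM ssM13Gori ran 35 min, then was stopped with PicoGreen/EDTA and read as dsDNA fluorescence.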
* = called active by the depositor; i = inactive; ? = inconclusive; / = not tested or not shown; ! = a repeat was not active; [ ] = remark or other dose. The call rests on the fitted dose curve; in most records, active means well fitted curve in the direction sought with a large enough effect; inconclusive means small, poorly fitted or top-dose-only effect, or another doubt; inactive means no such curve, though single readings can be large; an effect the other way counts as inactive or inconclusive.

SMILES	ERK AVP block	Tau fil binding	YjeE inh	p53ts 39C kill	p53ts 32C kill	DNA Pol III inh
CCOc1ccc(CNC(=O)c2ccc(NC(=O)c3nsc4ccccc34)cc2)cc1	/	/	/	-28.5%	-25.5%	/
Cc1ccc(C(=O)Nc2cccc(C(=O)O)c2)cc1S(=O)(=O)N1CCCC1	/	/	/	6.31µM*	12.6µM*	/
Cc1cccc(Cn2c(=O)n(CCCC(=O)NCc3ccccc3Cl)c(=O)c3ccccc32)c1	/	/	/	?	-24.2%	/
Cc1cc(C)c2c(N)c(C(=O)Nc3ncc(C)s3)sc2n1	/	/	/	0.794µM*	1µM*	/
Nc1ncnc2c1c(-c1ccc(Oc3ccccc3)cc1)cn2C1CCCC1	7.94µM*	24.7%	i	?	?	2.3%
COc1cccc(OC)c1-c1nn2c(-c3cc(-c4ccccc4)n[nH]3)nnc2s1	-13.7%	i	?	5.2%	0.7%	12.6µM*
CCCCN1C(=O)c2[nH]nc(-c3ccccc3O)c2C1c1ccc(C(C)(C)C)cc1 (stereo not given)	/	/	/	12.6µM*	?	/
COc1ccc(OC)c(N2Cc3cc(C)c(C)cc3C2)c1	-16.9%	15.8µM*	i	-4.2%	3.7%	-0.7%
CCCCS(=O)(=O)c1oc(-c2ccc(F)cc2)nc1S(=O)(=O)c1ccc(C)cc1	/	/	/	3.98µM*	12.6µM*	/
Cn1nnnc1SCc1csc(Nc2ccccc2)n1	24.7%	-11.5%	i	-5.3%	0.7%	-0.7%
COc1cccc(Cn2c(=O)c(-c3cc(F)cc(F)c3)nc3cncnc32)c1	?	12.6µM*	i	-17.0%	-6.2%	-8.7%
O=c1c(-c2ccccc2)nc2cnc(Oc3ccccc3)nc2n1C1CC1	35.0%	-22.3%	i	7.7%	-3.2%	-6.3%
O=S(=O)(c1ccccc1)c1nc(-c2ccc(F)cc2)oc1N1CCCCCC1	/	/	/	11.5%	4.9%	/
CC(C)NC(=O)c1cc(-c2ccco2)on1	18.9%	-7.4%	i	-2.4%	-14.4%	-1.3%
COc1c(Cl)cc(C(=O)Nc2cccc(-c3nc4ccccc4[nH]3)c2)cc1Cl	/	/	/	12.6µM*	?	/
CN(Cc1ccco1)c1nc(-c2ccccc2Cl)nc2ccccc12	13.2%	-2.3%	i	1.1%	5.2%	-2.1%
N=c1n(CCO)c2ccccc2n1CCOc1ccc(Cl)cc1Cl	?	229.1%	i	12.6µM*	?	-7.0%
O=C(O)c1cccc(NC(=O)c2cccc(S(=O)(=O)N3CCCCC3)c2)c1	13.6%	2.7%	i	-0.9%	-29.8%	-2.4%
O=C(Nc1ccncc1)C1COc2ccccc2O1 (stereo not given)	-17.2%	2.4%	i	14.2%	-1.2%	-5.3%
O=C1CN(CC(=O)N2CCOCC2)c2ccccc2O1	?	?	i	-3.2%	?	-26.4%
COC(=O)c1cccc(CN2C(=O)SC(Nc3ccc(Br)cc3)C2=O)c1 (stereo not given)	/	/	/	-7.1%	1.6%	/
c1ccc(-c2cn3c4c(sc3n2)CCCC4)cc1	-12.8%	41.6%	i	0.631µM*	1µM*	-10.3%
COc1ccccc1-c1nc(N(C)C)c2ccccc2n1	-5.2%	15.8µM*	i	?	-19.1%	-13.3%
O=c1c(-c2ccc(Cl)cc2)nc2cncnc2n1Cc1ccc(F)cc1	?	?	i	-8.1%	-10.2%	-5.5%
O=C(COc1ccc(Cl)cc1Cl)NCc1ccncc1	?	-0.9%[11.4 µM]	i	0.2%	-3.8%	-5.1%[11.4 µM]
SMILES	ERK AVP block	Tau fil binding	YjeE inh	p53ts 39C kill	p53ts 32C kill	DNA Pol III inh
COc1cc(NC(=O)N2CCC3(CC2)Nc2ccccc2-n2cccc23)cc(OC)c1OC	/	/	/	-14.0%	7.6%	/
O=C1CC2(CCCC2)CC(=O)N1CCNC[C@H]1COc2ccccc2O1	3.8%	31.6µM*	i	-6.5%	4.9%	-5.4%
CCCCOC(=O)c1ccc(NC(=O)c2cnccn2)cc1	-14.9%	25.1µM*	i	-10.2%	-2.6%	-0.9%
CCN(CC)CCOC(=O)C1(c2ccc([N+](=O)[O-])cc2)CCCC1	11.5%	12.6µM*!	i	-17.5%	-6.9%	0.6%
CC(C)c1ccc(C2=NC(c3ccncc3)=Nc3ccc(F)cc3N2)cc1	/	/	/	2.2%	1.5%	/
Cc1cc(C)n2c(SC/C(O)=C(\C#N)c3nc4ccccc4[nH]3)nnc2n1	17.2%	10µM*	i	2.2%	11.3%	-6.9%
Cc1ccc2[nH]c(=O)c(-c3nc4cc(C)ccn4c3NCc3ccco3)cc2c1	-12.3%	15.8µM*	i	1.9%	3.2%	5.0%
BrC/C=C/CBr	-3.2%	7.5%	i	-3.7%	0.4%[1.84 µM]	1.0%
Cn1c(NCc2ccco2)nc2ccccc21	?	15.8µM*	i	-4.8%	12.9%	-2.5%
O=c1cc(-c2ccccc2O)oc2c(O)c(O)ccc12	-4.3%	39.8µM*	i	-16.2%	-11.0%	0.501µM*
COc1ccccc1-c1nc(C#N)c(N2CCc3ccccc3C2)o1	20µM*	180.3%	i	6.8%	-4.7%	3.0%
COc1ccc(NC(=O)Cn2c(=O)n(Cc3ccccc3)c(=O)c3sc4ccccc4c32)cc1	/	/	/	-3.9%	0.6%	/
COc1ccc(Cl)cc1NC(=O)CSc1nnc2[nH]c(=O)cc(-c3ccccc3)n12	/	/	/	3.16µM*	?	/
Cc1cc(C)n(-c2ccc(C(=O)Nc3ccc4c(c3)OCCO4)cc2)n1	-17.1%	-7.2%	i	?	?	-9.7%
CC12C=C(/C=C/c3ccc(C(F)(F)F)cc3)C(C)(C1)C(c1ccc(C(F)(F)F)cc1)CC2=O (stereo not given)	13.8%[11.5 µM]	/	/	8.7%[9.22 µM]	-2.2%[9.22 µM]	/
C=C[C@@]1(C)CC(=O)[C@@]2(O)[C@@]3(C)[C@@H](O)CCC(C)(C)[C@@H]3[C@H](OC(=O)CCN(C)C)[C@H](OC(C)=O)[C@@]2(C)O1	1µM*	-26.8%	i	4.8%	-18.4%	-0.9%
COc1ccc(C2C3=C(CC(C)(C)CC3=O)Oc3ncn(Cc4ccco4)c(=N)c32)cc1 (stereo not given)	?	15.8µM*	i	-8.2%	3.1%	-12.4%
Cc1nnc(SCCn2c(N3CCC(C)CC3)nc3c2c(=O)n(C)c(=O)n3C)s1	-10.6%	-1.5%	i	14.1%	11.3%	1.3%
Cc1ccc2oc(-c3ccco3)nc2c1	-2.9%	3.3%	i	-5.1%	-9.6%	-5.7%
